Experimental data reported in PubChem BioAssay AID624330 (Southern Research Specialized Biocontainment Screening …, 2012).
Hit rate of the full screen: of about 340,000 compounds, about 2,100 (0.62%) were called active.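 The calls were made as follows: active = first-screen hits whose inhibition reached a set limit at any dose in the follow-up dose series; inconclusive = inhibition above the set first-screen limit but never retested; inactive = the rest.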 A selection follows. Measured potencies and affinities stand elsewhere.

target: Rac GTPase-activating protein 1 (Homo sapiens) (UniProt Q9H0H5); assay: blockers of MgcRacGAP-driven Rac1 GTP hydrolysis – biochemical, ADP Hunter fluorescence, primary and confirmatory, confirmation (AID 624330); conditions: MgcRacGAP-stimulated Rac1 GTP hydrolysis, at 30 µM, stronger effect = higher value, GST-tagged Rac1 F28L mutant substrate;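 also: fluorescence reports GDP produced by GAP-driven GTP hydrolysis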
Sequence (Q9H0H5 whole entry, looked up): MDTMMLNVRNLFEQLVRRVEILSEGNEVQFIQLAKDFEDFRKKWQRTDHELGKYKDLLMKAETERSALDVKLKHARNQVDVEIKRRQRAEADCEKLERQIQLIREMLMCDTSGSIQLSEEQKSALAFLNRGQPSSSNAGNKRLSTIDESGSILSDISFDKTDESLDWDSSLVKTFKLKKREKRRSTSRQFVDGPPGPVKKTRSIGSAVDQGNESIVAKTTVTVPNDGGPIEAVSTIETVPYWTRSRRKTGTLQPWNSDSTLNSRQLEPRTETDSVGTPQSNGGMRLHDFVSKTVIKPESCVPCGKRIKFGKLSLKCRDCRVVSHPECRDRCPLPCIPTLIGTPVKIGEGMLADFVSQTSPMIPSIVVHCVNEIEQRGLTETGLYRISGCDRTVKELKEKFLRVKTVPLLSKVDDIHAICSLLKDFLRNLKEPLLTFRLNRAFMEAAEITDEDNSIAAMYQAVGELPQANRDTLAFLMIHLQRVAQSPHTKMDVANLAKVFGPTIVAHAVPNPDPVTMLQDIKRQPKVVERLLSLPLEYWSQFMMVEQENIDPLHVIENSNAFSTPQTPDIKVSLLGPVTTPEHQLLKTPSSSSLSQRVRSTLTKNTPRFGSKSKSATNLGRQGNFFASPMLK

inhibition, inactive:
CCOCCn1c(SC(C)C(C)=O)nc2c1c(=O)[nH]c(=O)n2C (stereo unspecified) 5.63%
CCOC(=O)c1c(C)oc2c(CN3CCN(C)CC3)c(Br)c(OC)c(O)c12 14.1%
COc1ccccc1N=Nc1c(C)noc1C 2.76%
COc1ccccc1N=Nc1c(C)n[nH]c1C 7.74%
COCCN(C(=O)CSc1nc2ccc(Cl)cc2[nH]1)c1c(N)n(Cc2ccccc2)c(=O)[nH]c1=O 10.9%
Cn1ncc(Cl)c1C(=O)N1CCN(c2cccc(Cl)c2)CC1 7.96%
CCN(c1ccccc1)S(=O)(=O)c1ccc(Cl)c(NC(=O)CN2CCCCCC2)c1 29.2%
CCN(c1ccccc1)S(=O)(=O)c1ccc(Cl)c(NC(=O)CN2CCN(C)CC2)c1 -0.66%
CCCCSCCCNC(=O)c1ccc(CS(=O)(=O)c2ccccc2OC)o1 5.81%
CC(C)Cn1c(-c2ccc(F)cc2)n[nH]c1=S 14.4%
CC(C)Cn1c(-c2ccco2)n[nH]c1=S 26.8%
CCOC(=O)C1=C(c2ccccc2)Nc2ncnn2C1c1ccc(O)cc1 (stereo unspecified) 5.08%
COc1ccc(N2C(=O)CSC2c2ccncc2)cc1 (stereo unspecified) 8.8%
COc1ccc(C2CC(c3ccncc3)=NN2c2ccc(S(N)(=O)=O)cc2)cc1 (stereo unspecified) 9.08%
Cc1ccnc(NC(=O)c2cccc(NC(=O)c3ccccc3C)c2)c1 11.1%
Clc1ccc(-c2ccc(C=Nc3ccc(N4CCOCC4)cc3)o2)cc1 25.6%
Clc1ccc(-c2ccc(C=Nc3ccc(N4CCOCC4)cc3)o2)c(Cl)c1 9.07%
Clc1cccc(-c2ccc(C=Nc3ccc(N4CCOCC4)cc3)o2)c1 23.7%
O=C(CN1CCOCC1)N/N=C/c1ccc(-c2cccc(Cl)c2Cl)o1 7.09%
Cc1c(C)c2cccnc2c2ncccc12 8.09%
O=C1CCCc2oc3ccc(NS(=O)(=O)c4cccc5cccnc45)cc3c21 -1.33%
COc1ccc(Br)cc1S(=O)(=O)n1nc(C)cc1C -4.17%
CCN(CC(=O)NCCCn1ccnc1)S(=O)(=O)c1ccc(C)cc1 -8.53%
O=C(c1cccn2c(=O)c3cc(Cl)ccc3nc12)N1CCN(Cc2ccc3c(c2)OCO3)CC1 9.42%
Cc1cc(C)c(C#N)c(Sc2ccc(N)cc2)n1 8.38%
COc1ccccc1CN1CC(C(=O)NCc2cnn(C)c2)CCC1=O (stereo unspecified) 5.74%
COc1cccc(CNCc2cccc(OC)c2O)c1O -13.3%
COc1cc(CNCc2ccco2)cc(OC)c1O 6.83%
CCOC(=O)c1ccccc1NC(=O)COC(=O)c1ccc(OCC(=O)N2CCOCC2)c(OCC)c1 4.78%
Cc1ccc(N(CC(=O)N2CCc3ccccc32)S(=O)(=O)c2cccs2)cc1 1.58%
CCN1CCN(CC#CCOc2ccccc2OC)CC1 29.8%
COc1ccc(OCC#CCn2ccnc2)cc1 -14.9%
COc1ccccc1OCC#CCNC1CCCCC1C (stereo unspecified) 22.6%
COc1ccccc1OCC#CCSc1ncccn1 7.44%
CC1CC(C)CN(S(=O)(=O)c2ccc(C(=O)Nc3sccc3C(N)=O)cc2)C1 (stereo unspecified) 3.38%
O=C(Cn1c(=O)cnc2ccccc21)Nc1cc(Cl)ccc1N1CCOCC1 -4.21%
CCN(CC(=O)Nc1ccc(OC)cc1)CC(=O)Nc1sc2c(c1C(=O)OC)CCCC2 3.58%
CCC(=O)Nc1c(C)cc(C)cc1Cl 12.3%
CCCC(=O)NC1=C(Cl)C(=O)c2ccccc2C1=O 24.7%
Cc1cccc(NC(=O)CN2CCN(C(=O)CN3C(=O)NC4(CCCCC4C)C3=O)CC2)c1C (stereo unspecified) 7.46%
CCN(CC)c1ccc(/C=N/Nc2nc(C)cc(=O)[nH]2)c(O)c1 22.4%
CCN(CC)c1ccc(/C=N/NC(=O)c2ccco2)c(O)c1 9.97%
CCOC(=O)N/N=C/c1ccc(F)cc1F 3.61%
CCN(CC)c1ccc(/C=N/NC(=S)NCc2ccccc2)c(O)c1 12.5%
CCN(CC)c1ccc(/C=N/NC(=O)c2ccoc2C)c(O)c1 2.9%
CCN(CC)c1ccc(/C=N/Nc2ccccc2)c(O)c1 5.91%
CCN(CC)c1ccc(/C=N/Nc2ccc(C)cc2)c(O)c1 11.6%
CCN(CC)c1ccc(/C=N/NC(=O)Cc2cccs2)c(O)c1 -34.9%
CCOc1ccc(N(CC(=O)Nc2cc(Cl)ccc2C)S(C)(=O)=O)cc1 -0.16%
CCOc1ccc(CC(=NCCO)C2=C(O)CC(C)(C)CC2=O)cc1OCC 2.19%
Cn1c(=O)oc2cc(S(=O)(=O)NCCN3CCc4ccccc4C3)ccc21 -3.64%
CCN(CC)C(=O)CN1C(=O)C(=O)c2ccccc21 6.56%
Nc1ccn(CCCN2CCN(Cc3cccc4ccccc34)CC2)c(=O)n1 19.7%
Cc1ccccc1N1CCN(C(=O)NCc2cccc(Cl)c2)CC1 2.37%
Cc1ccc(S(=O)(=O)N2CCC(C(=O)NC3CCCCC3C)CC2)cc1 (stereo unspecified) 17.3%
O=C(c1ccc(Cn2c(=O)[nH]c3ccccc3c2=O)cc1)N1CCN(c2ccccc2)CC1 -4.78%
CC(NC(=O)CCC(=O)NC(C)C1COc2ccccc2O1)C1COc2ccccc2O1 (stereo unspecified) 6.94%
CCOC(=O)CCNCC1COc2ccccc2O1 (stereo unspecified) 0.26%
COc1ccc2nc(NC(=O)CN(C)S(=O)(=O)c3cccs3)sc2c1 2.51%
Cc1c(C(=O)NC2CC(=O)N(c3ccc4c(c3)OCCO4)C2)cccc1[N+](=O)[O-] (stereo unspecified) 10.5%
O=S(=O)(Nc1ccc(-c2ccc(NS(=O)(=O)c3ccccc3)cc2)cc1)c1ccccc1 -20.9%
COc1ccc(NC(=O)Cc2ccccc2)cn1 3.42%
COc1ccc(NC(=O)C(Cl)=C(Cl)Cl)cn1 6.63%
COc1ccc(NC(=O)/C(Cl)=C(/Cl)S(=O)(=O)Cc2ccccc2)cn1 25.6%
COc1ccc(CS(=O)(=O)/C(Cl)=C(/Cl)C(=O)Nc2ccc(OC)nc2)cc1 19.4%
CC(C)(C)c1nnc2cccc(Cl)n12 0.67%
CCN1C(=O)[C@H]2[C@@H](c3ccc(-c4ccc(C(C)=O)cc4)c(OC)c3)N3CCCC[C@@]3(C(=O)OC)[C@H]2C1=O 5.29%
CCc1cc(=O)oc2cc(OC(C)C(=O)NCc3ccccn3)ccc12 (stereo unspecified) 7.67%
C/C(=N\NC(=O)c1ccc(NS(=O)(=O)c2cccs2)cc1)c1ccc(C(C)(C)C)cc1 8.43%
COCCNCc1ccccc1 -2.56%
COCCNc1nc(CSc2ccccc2)nc2sc(C)c(C)c12 8.51%
Cc1cc(C)cc(NC(=S)N2CCC(NC(=O)c3ccc(F)cc3)CC2)c1 4.86%
CCOc1ccc(NC(=O)C(NC(=O)C2CCC(C)CC2)C(C)C)cc1 (stereo unspecified) 8.67%
CCOc1cc(-c2cc(-c3ccccc3)nc(N)c2C#N)ccc1O 38.4%
COc1cc(/C=C(\C#N)c2[nH]nc(N)c2C#N)cc(OC)c1O 0.59%
COc1ccc(-c2cc(-c3ccc(O)cc3)nc(N)c2C#N)cc1OC 11.9%
COc1cc(-c2cc(-c3ccc(F)cc3)nc(N)c2C#N)ccc1O 40.9%
CCCc1cc(-c2ccc(O)c(OCC)c2)c(C#N)c(N)n1 -0.99%
CCOc1cc(-c2cc(-c3ccc(C)cc3)nc(N)c2C#N)ccc1O 16.3%
CCN(CC(=O)Nc1ccc(C#N)cc1)CC(=O)Nc1ccc2c(c1)OCCO2 4.07%
CCNC(=O)N1CCC(n2nccc2NC(=O)CCCc2ccccc2)CC1 6.88%
COc1ccccc1OCCC(=O)Nc1ccc2c(c1)OCO2 2.43%
C=CC[N+](C)(C)CCN1C(=O)C2C(c3ccccc3)C=CC(c3ccccc3)C2C1=O (stereo unspecified) -0.41%
C=CCC(NCc1ccco1)c1ccc(OC)c(OC)c1 (stereo unspecified) -6.08%
O=C(Oc1ccc2c(c1)OCC2=O)c1ccccc1 0.9%
O=c1oc(-c2cccc(S(=O)(=O)N3CCOCC3)c2)nc2ccccc12 13.7%
Cc1cccc(NC(=S)NC(=O)/C=C/c2ccccc2)n1 -2.63%
CC(C)(C)c1ccc(C(=O)NCC(=O)N2CCC3(CC2)NCCc2[nH]cnc23)cc1 11%
O=C(N/N=C/c1ccc[nH]1)c1ccccc1OCc1ccc(F)cc1 9.06%
COc1cc(/C=N/NC(=O)c2ccccc2O)ccc1OCC(=O)Nc1ccccc1 14.4%
CCOc1cc(/C=N/NC(=O)c2cc(C)n(-c3ccc(F)cc3)c2C)ccc1O 16.4%
O=C(N/N=C\c1ccccc1)c1ccccc1-n1cccc1 6.39%
O=C(N/N=C/c1ccc(Br)cc1)c1ccccc1-n1cccc1 10.6%
Cc1cccc(/C=N\NC(=O)c2ccccc2-n2cccc2)c1 5.46%
O=C(COc1ccccc1-c1ccccc1)N/N=C/c1ccc2ccccc2c1 6.35%
O=C(N/N=C\c1ccc(O)c([N+](=O)[O-])c1)c1ccccc1-n1cccc1 -4.94%
